An excerpt weighted towards active compounds, which were near 22% of everything screened.
LmPK inhibitor = inhibitors of Leishmania mexicana pyruvate kinase; Q27686; purified LmPK, Kinase-Glo ATP luminescence, 1 h; Potency, µM (top dose mostly 57.5 µM), usual class: inhibitors; actives 0.37% (n = 290,000); AID 1721
Target sequence (Q27686 whole entry, looked up): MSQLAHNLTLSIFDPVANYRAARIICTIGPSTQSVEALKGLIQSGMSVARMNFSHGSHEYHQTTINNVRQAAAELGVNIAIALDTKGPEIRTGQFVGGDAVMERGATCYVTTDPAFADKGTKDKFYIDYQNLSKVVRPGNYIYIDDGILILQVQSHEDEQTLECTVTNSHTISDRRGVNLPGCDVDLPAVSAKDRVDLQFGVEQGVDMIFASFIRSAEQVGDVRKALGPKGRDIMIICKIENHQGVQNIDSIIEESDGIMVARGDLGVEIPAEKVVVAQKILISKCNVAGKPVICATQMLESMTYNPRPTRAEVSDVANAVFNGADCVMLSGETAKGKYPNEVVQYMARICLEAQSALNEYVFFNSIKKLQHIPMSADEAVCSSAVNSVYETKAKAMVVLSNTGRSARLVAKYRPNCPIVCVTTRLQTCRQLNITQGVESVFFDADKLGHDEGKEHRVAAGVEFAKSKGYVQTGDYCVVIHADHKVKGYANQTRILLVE
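Screened at intermediate enzyme activity to detect both inhibitors and activators: LmPK at 0.1 nM, with a 0.5 nM enzyme column as activation reference. PEP 0.5 mM, ADP 0.1 mM; ATP detected by luminescence after 1 h.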
CHX counter = counter-screen for Shiga toxin inhibitors: cycloheximide protein synthesis inhibition; cell reporter, cycloheximide protein synthesis inhibition counterscreen; max response, %; actives 12% (n = 300,000); in the data active = max response mostly above about 13%, no sharp cut-off; inactive = mostly below about 14%; note: read at 38.3 µM for the half of the compounds with a filed dose
Pf growth 96h = inhibits malaria parasite growth, 96 h. P. falciparum luciferase reporter growth, 96 h. actives 6.9% (n = 320,000). Potency, µM (titrated, usually from 28.7 µM), hits mostly inhibitors. AID 504834
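Erythrocytes infected with luciferase-expressing P. falciparum were dispensed at 2% hematocrit and 0.05% parasitemia (final), then incubated with compounds 96 hours at 37 C in 5% CO2. Luminescence after detection reagent addition reported growth.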
Shiga toxin inh = Shiga toxin inhibition. AID 2315. Vero cells, Shiga toxin protein synthesis inhibition reporter. inhibition, % at 38.7 µM. actives 9.2% (n = 290,000); in the data active = inhibition mostly above about 28%, no sharp cut-off; inactive = mostly below about 43%
Pf growth 48h = P. falciparum growth inhibition at 48 hours (one generation); actives 5.9% (n = 310,000); P. falciparum luciferase growth in erythrocytes, 48 h; Potency, µM (series often up to 28.7 µM), actives largely listed as inhibitors
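Luminescence readout; reporter = integrated firefly luciferase in P. falciparum. RBC culture at 2% hematocrit, 0.1% parasitemia final, 37 C/5% CO2; decreased signal taken as growth inhibition.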
A number is an active result; i = inactive; ? = inconclusive; nt = not tested or not shown; [ ] = remark or other dose. Unless noted, calls come from the whole dose curve; as a rule, active = well fitted inhibition curve with a large enough effect; inconclusive = small, poorly fitted or top-dose-only effect, or another doubt; inactive = no such curve, though single readings can be large or run the other way.

SMILES	LmPK inhibitor	CHX counter	Pf growth 96h	Shiga toxin inh	Pf growth 48h
COC(=O)C1=C[C@@H](C(=O)OC)C2C3=C(C(=O)[C@]2(CC(C)C)NC(=O)c2ccccc2)[C@H](C)n2c(=O)n(-c4ccccc4)c(=O)n2[C@@H]3C1 (some centres undefined)	nt	i	nt	i	nt
CC1Cc2cc(-c3csc(N)n3)ccc2O1 (centres undefined)	i	26.1	i	35.5	i
O=C(/C=C/c1ccccc1)NC(=S)Nc1cccnc1	i	i	?	i	i
Cc1c(C(C)NC(=O)c2cc(COc3cccc4cnccc34)on2)cnn1C (centres undefined)	i	i	8.3µM	i	i
CC(=O)c1sc(Nc2nc3cc4c(cc3s2)OCO4)nc1C	i	i	?	74	i
O=C(N/N=C\C=C\c1ccc2c(c1)OCO2)c1ccc(F)cc1	i	i	i	i	?
COc1ccccc1NC(=O)Cn1nnc(-c2ccccc2NC(=O)c2cc3ccccc3oc2=O)n1	i	39	i	80	i
C(=C\c1ccccc1)/CSc1nc2ncccc2[nH]1	i	25	?	53	i
CN1CCN(C(CNS(=O)(=O)c2ccc([N+](=O)[O-])cc2)c2ccc(F)cc2)CC1 (centres undefined)	nt	nt	i	nt	?
CCc1cc(=O)[nH]c(SCC(=O)Nc2ccc3c(c2)OCCO3)n1	nt	nt	i	nt	i
Cc1ccc2nc(NC(=O)C3CCN(S(=O)(=O)c4cccc5nsnc45)CC3)sc2c1	i	i	i	i	?
CN1/C(=C\C(=O)c2ccco2)c2ccccc2CC1(C)C	i	i	9.3µM	i	i
CCOC(=O)c1cc(C#N)c(SCC(=O)Nc2ccc(C(C)=O)cc2)[nH]c1=O	i	17	i	47	i
CC1Cc2ccccc2N1CC(=O)c1c(N)n(Cc2ccccc2)c(=O)n(C)c1=O (centres undefined)	i	i	9.28µM	i	8.28µM
Cc1ccc(OCC(=O)N2CCCC(CO)(CCOc3ccccc3)C2)cc1 (centres undefined)	i	i	i	i	i
COc1ccc(S(=O)(=O)N2c3ccccc3OCC2c2ccccc2)cc1 (centres undefined)	i	i	?	i	13.1µM
Fc1ccc(/C=N/c2c(-c3ccc(F)cc3)nc3n2CCS3)cc1	i	i	i	i	i
CCOc1cc(CNc2ccccc2SC)ccc1O	i	i	nt	i	i
c1coc(CNc2nc3ccccc3s2)c1	i	51	i	80	i
CC1(/[N+]([O-])=C/c2ccccc2F)CCCCC1=O (centres undefined)	i	i	i	i	i
CCCCC1(CO)C(=O)N(c2ccccc2)N(c2ccccc2)C1=O	i	i	i	i	i
COc1ccc(N(CC(=O)NCCC2=CCCCC2)S(=O)(=O)c2ccc(C)cc2)cc1	i	i	?	i	?
Cc1nc2c(nnn2Cc2ccccc2)c(=O)[nH]1	i[11.5 µM]	i	i	i	i
Cc1ccc(C)c(NC(=O)CN(C)C(=O)c2cc3ccccc3o2)c1	i	i	3.3µM	i	2.3µM
CC(C)(C)C1CCc2c(sc(NC(=O)c3ccncc3)c2C(N)=O)C1 (centres undefined)	i	15.5	i	i	i
SMILES	LmPK inhibitor	CHX counter	Pf growth 96h	Shiga toxin inh	Pf growth 48h
CCN(Cc1ccncc1)C(=O)C(CO)c1ccccc1 (centres undefined)	i	i	?	i	i
C=CCn1c(SCc2c(C)noc2C)nc2sc3c(c2c1=O)CCCCC3	i	i	nt	i	1.85µM
Cc1oc(-c2ccc(Cl)cc2)nc1CN1CCC(C(=O)NCc2cccnc2)CC1	i	i	i	i	i
Cc1ccc(N(Cc2ccc(C(=O)NCCSc3ccccn3)cc2)S(C)(=O)=O)cc1C	i	i	0.74µM	i	?
O=C(O)c1ccc(S(=O)(=O)NCC2CCCO2)cc1 (centres undefined)	i	i	i	i	i
O=C(COc1ccc(Cc2ccccc2)cc1)c1ccc(F)cc1	i	34.8	5.22µM	i	i
CC(=O)n1c(Cl)c(NC(=O)CCl)c2ccccc21	i	i	2.1µM	i	nt
O=C(c1ccc(S(=O)(=O)Cc2cc(F)ccc2F)c([N+](=O)[O-])c1)N1CCCCC1	i	i	i	i	14.7µM
CC(C)(C)c1nnc(NC(=O)COc2ccc3c(c2)OCO3)s1	nt	nt	?	nt	i
O=C(OCC(=O)N1CCc2ccccc21)C1=COCCO1	i	37.5	?	56.1	i
C=CCn1c(SCC(=O)Nc2ccccc2OC)nc2c([nH]c3ccccc32)c1=O	i	i	4.1µM	i	?
COc1ccc(C2=NN(S(C)(=O)=O)C(c3cccs3)C2)cc1 (centres undefined)	?	40.7	i	59.6	i

From PubChem
